Data: the supplement of paper PMC9794691

Assays:
H1975 [1] = test: area under confluence curve of osimertinib + compound combination regimen (DTP regrowth); compare to osimertinib-only DTP control AUC of the same experiment (AUC (confluence x time, arbitrary)); conditions: test compound dose 300 nM
Outline: (§1)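 Two schedules were compared in EGFR-mutant NSCLC lines. In one, the EGFR inhibitor and a fixed-dose test compound were given together up to the persister stage (10–21 days), followed by drug-free medium. In the other, the inhibitor alone came first and the test compound second. Prism calculated the area under the IncuCyte confluence–time curve, taking the median of triplicates where these were available.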

HCC2279 [2] = test: as above; conditions: test compound dose 300 nM
Outline: as §1

HCC2935 [3] = test: as above; conditions: test compound dose 300 nM
Outline: as §1

HCC4006 [4] = test: as above; conditions: DMSO control AUC in same experiment: 10921
Outline: as §1

HCC827 [5] = test: as above; conditions: test compound dose 300 nM
Outline: as §1

II-18 [6] = test: as above
Outline: as §1

H1975 [7] = test: area under confluence curve of compound monotherapy; compare to DMSO control AUC of the same experiment (AUC (confluence x time, arbitrary))
Outline: (§2)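 Adenocarcinoma lines were grown in RPMI 1640 with 10% FBS at 37 °C and 5% CO2, seeded at 20,000–30,000 cells/well in 48-well plates, and treated the next day with test compound alone at one dose: 1 uM or the highest dose giving <50% parental inhibition. Every 3–4 days the wells were washed with PBS and the drug was refreshed, and medium was drug-free from the DTP stage (10–21 days). IncuCyte tracked confluence until wells given only an EGFR inhibitor regrew. Area under the confluence curve was calculated in Prism, taking the median of triplicates where run, and set beside the vehicle value from the same experiment.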

HCC2279 [8] = test: as above
Outline: as §2

HCC2935 [9] = test: as above
Outline: as §2

HCC4006 [10] = test: as above
Outline: as §2

HCC827 [11] = test: as above
Outline: as §2

II-18 [12] = test: as above
Outline: as §2

[13] = 100 nM, DMSO control AUC in same experiment: 16638

## COc1nnc2ccc(N3CCC(c4ccc(OCCN5CCN(C)C(=O)[C@H]5C)cc4)CC3)nn12 + C=CC(=O)Nc1cc(Nc2nccc(-c3cn(C)c4ccccc34)n2)c(OC)cc1N(C)CCN(C)C [osimertinib]
H1975 [1]; dosing schedule: sequential, osimertinib-only DTP control AUC in same experiment: 12533, DMSO control AUC in same experiment: 14522
  area under confluence curve: 3520
H1975 [1]; dosing schedule: upfront, osimertinib-only DTP control AUC in same experiment: 18969, DMSO control AUC in same experiment: 14522
  area under confluence curve: 15900
HCC2279 [2]; dosing schedule: sequential, osimertinib-only DTP control AUC in same experiment: 5698, DMSO control AUC in same experiment: 27284
  area under confluence curve: 2470
HCC2279 [2]; dosing schedule: upfront, osimertinib-only DTP control AUC in same experiment: 30623, DMSO control AUC in same experiment: 27284
  area under confluence curve: 13900
HCC2935 [3]; dosing schedule: sequential, osimertinib-only DTP control AUC in same experiment: 9121, DMSO control AUC in same experiment: 11459
  area under confluence curve: 2580
HCC2935 [3]; dosing schedule: upfront, osimertinib-only DTP control AUC in same experiment: 12748, DMSO control AUC in same experiment: 11459
  area under confluence curve: 4310
HCC4006 [4]; test compound dose 30 nM, dosing schedule: sequential, osimertinib-only DTP control AUC in same experiment: 14882
  area under confluence curve: 6680
HCC4006 [4]; test compound dose 30 nM, dosing schedule: upfront, osimertinib-only DTP control AUC in same experiment: 18913
  area under confluence curve: 5730
HCC827 [5]; dosing schedule: sequential, osimertinib-only DTP control AUC in same experiment: 18675, DMSO control AUC in same experiment: 48895
  area under confluence curve: 4180
HCC827 [5]; dosing schedule: upfront, osimertinib-only DTP control AUC in same experiment: 25542, DMSO control AUC in same experiment: 48895
  area under confluence curve: 12300
II-18 [6]; test compound dose 30 nM, dosing schedule: sequential, osimertinib-only DTP control AUC in same experiment: 16416, DMSO control AUC in same experiment: 18996
  area under confluence curve: 4370
II-18 [6]; test compound dose 30 nM, dosing schedule: upfront, osimertinib-only DTP control AUC in same experiment: 18996, DMSO control AUC in same experiment: 18996
  area under confluence curve: 14400

## CN(C)CCCOc1ccc(-c2ccc3ncc4c(c3c2)n(C2CCOCC2)c(=O)n4C)cn1
H1975 [7]; 300 nM, DMSO control AUC in same experiment: 26223
  area under confluence curve: 22300
HCC2279 [8]; 300 nM, DMSO control AUC in same experiment: 14404
  area under confluence curve: 14100
HCC2935 [9]; 300 nM, DMSO control AUC in same experiment: 19215
  area under confluence curve: 21000
HCC4006 [10]; 300 nM, DMSO control AUC in same experiment: 18415
  area under confluence curve: 20100
HCC827 [11]; 300 nM, DMSO control AUC in same experiment: 21320
  area under confluence curve: 20700
II-18 [12]; 300 nM, DMSO control AUC in same experiment: 11834
  area under confluence curve: 12300

## Cc1nc(N2CCC3(CC2)CO[C@@H](C)[C@H]3N)c(CO)nc1-c1cccc(Cl)c1Cl
H1975 [7]; 1000 nM, DMSO control AUC in same experiment: 15857
  area under confluence curve: 17200
HCC2279 [8]; 1000 nM, DMSO control AUC in same experiment: 14404
  area under confluence curve: 12100
HCC2935 [9]; 1000 nM, DMSO control AUC in same experiment: 19215
  area under confluence curve: 19100
HCC4006 [10]; 1000 nM, DMSO control AUC in same experiment: 18415
  area under confluence curve: 19200
HCC827 [11]; 1000 nM, DMSO control AUC in same experiment: 21320
  area under confluence curve: 14900
II-18 [12]; 1000 nM, DMSO control AUC in same experiment: 11834
  area under confluence curve: 3600

## Cc1nc(Nc2ncc(C(=O)Nc3c(C)cccc3Cl)s2)cc(N2CCN(CCO)CC2)n1 [Dasatinib]
H1975 [7]; 100 nM, DMSO control AUC in same experiment: 14522
  area under confluence curve: 4980
HCC2279 [8]; 100 nM, DMSO control AUC in same experiment: 29252
  area under confluence curve: 28300
HCC2935 [9]; 100 nM, DMSO control AUC in same experiment: 13875
  area under confluence curve: 10400
HCC4006 [10]; [13]
  area under confluence curve: 11900
HCC827 [11]; 100 nM, DMSO control AUC in same experiment: 30859
  area under confluence curve: 25600
II-18 [12]; 30 nM, DMSO control AUC in same experiment: 11408
  area under confluence curve: 10100

## COC(=O)c1ccc([C@H]2c3[nH]c4ccccc4c3C[C@H](C(=O)OC)N2C(=O)CCl)cc1
H1975 [7]; 100 nM, DMSO control AUC in same experiment: 26010
  area under confluence curve: 25200
HCC2279 [8]; 100 nM, DMSO control AUC in same experiment: 9426
  area under confluence curve: 9000
HCC2935 [9]; 100 nM, DMSO control AUC in same experiment: 11459
  area under confluence curve: 11700
HCC4006 [10]; [13]
  area under confluence curve: 16200
HCC827 [11]; 100 nM, DMSO control AUC in same experiment: 35394
  area under confluence curve: 29100
II-18 [12]; 100 nM, DMSO control AUC in same experiment: 13556
  area under confluence curve: 7620

## CCn1nc(C2CCN(C(=O)CCO)CC2)nc1-c1cnc(N)c(-c2nnc(C(C)(C)C)o2)n1
H1975 [7]; 1000 nM, DMSO control AUC in same experiment: 20657
  area under confluence curve: 18200
HCC2279 [8]; 1000 nM, DMSO control AUC in same experiment: 9426
  area under confluence curve: 11400
HCC2935 [9]; 1000 nM, DMSO control AUC in same experiment: 13875
  area under confluence curve: 11700
HCC4006 [10]; 1000 nM, DMSO control AUC in same experiment: 16638
  area under confluence curve: 17000
HCC827 [11]; 1000 nM, DMSO control AUC in same experiment: 27404
  area under confluence curve: 27500
II-18 [12]; 1000 nM, DMSO control AUC in same experiment: 18482
  area under confluence curve: 14200

## O=C(NC[C@H](O)CN1CCc2ccccc2C1)c1ccnc(NC2CCC2)c1 + C=CC(=O)Nc1cc(Nc2nccc(-c3cn(C)c4ccccc34)n2)c(OC)cc1N(C)CCN(C)C [osimertinib]
H1975 [1]; dosing schedule: sequential, osimertinib-only DTP control AUC in same experiment: 15943, DMSO control AUC in same experiment: 20657
  area under confluence curve: 14900
H1975 [1]; dosing schedule: upfront, osimertinib-only DTP control AUC in same experiment: 27804, DMSO control AUC in same experiment: 20657
  area under confluence curve: 25700
HCC2279 [2]; dosing schedule: sequential, osimertinib-only DTP control AUC in same experiment: 15997, DMSO control AUC in same experiment: 40085
  area under confluence curve: 8560
HCC2279 [2]; dosing schedule: upfront, osimertinib-only DTP control AUC in same experiment: 28057, DMSO control AUC in same experiment: 40085
  area under confluence curve: 8330
HCC2935 [3]; dosing schedule: sequential, osimertinib-only DTP control AUC in same experiment: 7139, DMSO control AUC in same experiment: 15413
  area under confluence curve: 8090
HCC2935 [3]; dosing schedule: upfront, osimertinib-only DTP control AUC in same experiment: 19044, DMSO control AUC in same experiment: 15413
  area under confluence curve: 16100
HCC4006 [4]; test compound dose 300 nM, dosing schedule: sequential, osimertinib-only DTP control AUC in same experiment: 14882
  area under confluence curve: 9080
HCC4006 [4]; test compound dose 300 nM, dosing schedule: upfront, osimertinib-only DTP control AUC in same experiment: 18913
  area under confluence curve: 6670
HCC827 [5]; dosing schedule: sequential, osimertinib-only DTP control AUC in same experiment: 5666, DMSO control AUC in same experiment: 43928
  area under confluence curve: 5240
HCC827 [5]; dosing schedule: upfront, osimertinib-only DTP control AUC in same experiment: 19044, DMSO control AUC in same experiment: 43928
  area under confluence curve: 24000
II-18 [6]; test compound dose 300 nM, dosing schedule: sequential, osimertinib-only DTP control AUC in same experiment: 21122, DMSO control AUC in same experiment: 7080
  area under confluence curve: 18800
II-18 [6]; test compound dose 300 nM, dosing schedule: upfront, osimertinib-only DTP control AUC in same experiment: 22894, DMSO control AUC in same experiment: 7080
  area under confluence curve: 6900
